# Compounds with a hit are over-represented: about 10% of the library has one in this group of screens.
# HPGD block: HPGD (human) dehydrogenase inhibition. Potency, µM, for the others: at the top dose activity change, negative = inhibition, hits mostly inhibitors. P15428. AID 894. hit rate 4.3% among 150,000. purified HPGD, NADH fluorescence kinetic, PGE2 substrate; active means well fitted inhibition curve with a large enough effect, not every such curve was filed as active; inconclusive means small, poorly fitted or top-dose-only effect, or another doubt; inactive means no such curve, though single readings can be large or run the other way; further: potency means the concentration at half of the fitted maximal effect; on the % scale 0 is the no-effect control and ±100 the full control effect
#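 20 nM HPGD preincubated 15 min at room temperature with compound in 50 mM Tris-HCl pH 8, 0.01% Tween 20. Started with 1 mM NAD+ and 30 uM prostaglandin E2; NADH fluorescence (360/450 nm) read 5 times over 30-s intervals, last minus first.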
# LMNA splice mod: changes lamin A minigene splicing in HeLa cells; AID 1487; Potency, µM (titrated, usually from 46.1 µM), for inactives: at the highest dose ratio change, negative = inhibition, hits mostly inhibitors; hit rate 0.01% among 200,000; HeLa LMNA splicing GFP/RFP minigene ratio, 48 h; active means well fitted inhibition curve with a large enough effect in the signal ratio, with a control signal flat, not every such curve was filed as active; inconclusive means small, poorly fitted or top-dose-only effect, or effect the other way, or a change in a side signal; the % refers to the signal ratio; further: potency means the concentration at half of the fitted maximal effect; on the % scale 0 is the no-effect control and ±100 the full control effect
#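 S3 HeLa stable clones carrying a lamin A-EGFP splicing minigene plus DsRed2 were seeded at 600 cells/well in Opti-MEM with 2% FBS, pin-dosed and incubated 48 h at 37°C. Acumen cytometry (488 nm) gave the GFP/RFP total-intensity ratio.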
# 12-hLO inh: 12-hLO (ALOX12) enzyme inhibition. Potency, µM (series often up to 57.1 µM), for the others: at the highest dose activity change, negative = inhibition, usual class: inhibitors. purified 12-hLO, xylenol orange hydroperoxide absorbance. hit rate 0.12% among 150,000; active means well fitted inhibition curve with a large enough effect; inconclusive means small, poorly fitted or top-dose-only effect; further: potency means the concentration at half of the fitted maximal effect; on the % scale 0 is the no-effect control and ±100 the full control effect; nearly all actives have a fitted effect of over 55% in size
# Target sequence (P18054 whole entry, looked up): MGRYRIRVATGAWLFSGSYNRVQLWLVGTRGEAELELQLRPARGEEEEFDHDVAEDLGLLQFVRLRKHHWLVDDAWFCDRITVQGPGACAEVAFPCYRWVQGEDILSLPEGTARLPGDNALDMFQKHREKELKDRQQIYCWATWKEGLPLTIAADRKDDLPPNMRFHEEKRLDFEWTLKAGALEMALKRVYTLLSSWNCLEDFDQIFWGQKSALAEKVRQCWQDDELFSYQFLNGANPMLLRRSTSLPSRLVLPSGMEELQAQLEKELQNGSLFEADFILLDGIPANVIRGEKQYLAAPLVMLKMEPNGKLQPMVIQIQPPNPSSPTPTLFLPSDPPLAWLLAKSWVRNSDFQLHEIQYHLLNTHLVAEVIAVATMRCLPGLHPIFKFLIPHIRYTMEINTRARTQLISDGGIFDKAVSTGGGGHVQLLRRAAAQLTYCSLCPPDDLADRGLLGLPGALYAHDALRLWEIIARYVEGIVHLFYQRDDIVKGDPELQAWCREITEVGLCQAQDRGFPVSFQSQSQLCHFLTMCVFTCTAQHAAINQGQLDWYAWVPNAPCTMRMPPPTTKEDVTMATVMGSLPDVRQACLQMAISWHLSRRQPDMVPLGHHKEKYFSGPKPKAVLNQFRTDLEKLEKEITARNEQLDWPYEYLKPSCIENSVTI
#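 150 nM 12hLO, 25 mM Hepes pH 7.0 + 0.01% Triton X-100; cpd preinc 15 min RT; 40 uM arachidonic acid, 30 min RT; Fe-XO 30 min; A573/A405 ratio as read-out.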
# PNC assembly inh: perinucleolar compartment assembly inhibition | PC3M PTB-GFP, PNC prevalence imaging, 16 h; hits give low values | hit rate 3.1% among 140,000 | activity change (PNC), negative = inhibition, % at 10 µM;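 active means readout at or below -70, meaning at least 70% loss of cells showing the perinucleolar compartment, a nuclear body marking cancer cells; inconclusive means readout between -30 and a set limit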;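 further: plate controls were DMSO wells for no effect and camptothecin positive control wells for full effect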
#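 PC3M cells stably expressing PTB-GFP, 750–1000 cells/well, treated 16 h at 37 °C with compound (23 nl of library stock), in duplicate. After paraformaldehyde fixation and Hoechst stain, imaged at 20x; PNC prevalence scored by image analysis.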
# ALDH1A1 inh-1: blocks purified human ALDH1A1 activity; P00352; Purified ALDH1A1, NADH fluorescence, propionaldehyde substrate; Potency, µM (top dose mostly 75.3 µM), without a hit: at the top dose activity, negative = inhibition, most hits filed as inhibitors; hit rate 7.3% among 220,000; active means well fitted inhibition curve with a large enough effect, not every such curve was filed as active; inconclusive means small, poorly fitted or top-dose-only effect, or another doubt; inactive means no such curve, though single readings can be large or run the other way;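 further: potency means the concentration at half of the fitted maximal effect; plate controls were no enzyme wells and a reference inhibitor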
# HPGD inh cf: human HPGD enzyme inhibition, confirmation. recombinant HPGD, NADH fluorescence, PGE2 substrate. Potency, µM (titrated, usually from 57.1 µM), without a hit: at the highest dose activity change, negative = inhibition, actives largely listed as inhibitors. shares compounds with HPGD block. AID 2429. hit rate 90% among 90
# ALDH1A1 inh-2: Blocks ALDH1A1 NADH production, follow-up. shares compounds with ALDH1A1 inh-1. hit rate 90% among 90. purified ALDH1A1, NADH fluorescence, propionaldehyde/NAD+. Potency, µM (series often up to 57.1 µM), without a hit: at the highest dose activity change, negative = inhibition, most hits filed as inhibitors
# * marks the source's active call; other numbers are inactive results; ? = inconclusive; nt = not tested or not shown; ! = not active in a repeat; [ ] = dose if it differs, or a comment. Unless noted, the call rests on the fitted dose curve.
SMILES,HPGD block,LMNA splice mod,12-hLO inh,PNC assembly inh,ALDH1A1 inh-1,others
CCC1CN2CCc3cc(OC)c(OC)cc3C2CC1CC1NCCc2cc(OC)c(OC)cc21 (stereo unspecified),?,nt,-2%,nt,?,
C=C1C(O)C2OC3(CCC(/C=C/C(C)C4CC(C)=CC5(OC(CC(C)(O)C(=O)O)CCC5O)O4)O3)CCC2OC1C(O)CC(C)C1OC2(CCCCO2)CCC1C (stereo unspecified),-2%,nt,2%[0.00818 µM],nt,3%[2.48 µM],
CC(=O)Nc1cc(C(=O)N2CCC3(CC2)OCCO3)ccc1Sc1ccc(C)cc1,-10%,5%,-4%,?,?,
C[CH2][Hg][S]c1ccccc1C(=O)O,0.28µM*,?,?,nt,0.18µM*,
CC(C)c1ccc(C(O)(C(=O)O)c2ccc(C(C)C)cc2)cc1,-1%,nt,0%[11.4 µM],nt,6%[13.5 µM],
COc1cc2c(cc1OC)C(C(=O)NCCC(C)C)C1CCCCN1C2=O (stereo unspecified),-28%,-10%,-2%,-119*,?,
CC1(C)CCC(C)(C)c2c1ccc(O)c2Cc1c(O)ccc2c1C(C)(C)CCC2(C)C,-10%,nt,-9%[11.4 µM],nt,-8%[13.5 µM],
C[C@@H]1CC[C@H]2[C@@H](C)C(=O)O[C@@H]3OC4(C)CC[C@@H]1[C@]32OO4,-8%,nt,-6%[0.00818 µM],nt,25µM*,
Cc1ccc(-c2nc(N3CCOCC3)s[n+]2-c2ccccc2)cc1,0.16µM*,2%,-4%,24,2.5µM*,HPGD inh cf=3.2µM*
O=C1NC(=O)C(=Cc2ccc(N3CCOCC3)o2)C(=O)N1,nt,nt,nt,nt,0%,
O=C1NS(=O)c2cc([N+](=O)[O-])cc([N+](=O)[O-])c21 (stereo unspecified),nt,-1%[46 µM],nt,nt,22µM*,
COc1ccc(OCC(=O)N2CCN(Cc3ccc(SC)cc3)CC2)cc1,nt,8%[46 µM],nt,nt,2%,
CC(=O)Nc1ccccc1OP1(=O)COc2ccccc2OC1,-5%,13%,2%,?,3%,HPGD inh cf=-11%
COc1cccc(NP(=O)(Oc2ccc(Cl)cc2)Oc2ccc(Cl)cc2)c1,-10%,?,-16%,11,9%,
CC(C)=CCC12CN3CCN(CC(C3)C1=O)C2,-6%,-6%,2%,-88*,2%,
COc1ccc2c(c1)CCC1C2CC[C@@]2(C)C1CC[C@@H]2NCCCCCCN1C(=O)C=CC1=O (stereo partly specified),-12%,-21%,nt,nt,0.5µM*,ALDH1A1 inh-2=5µM*
CCOP(=O)(OCC)C(c1ccccc1)N(C)C=O (stereo unspecified),nt,?,0%,3,18µM*,
C=C/C(=C/C(=O)C[C@H](C)C[C@@H](C)CC[C@H](O)[C@H](C)C(=O)C[C@@H](O)[C@H](C)[C@@H](C)OC(=O)C[C@@H](O)C1=C(C)C(=O)OC1=O)CC,2.8µM*,nt,2%[0.00818 µM],nt,?,
Cc1ccccc1C1=NCC(=O)N(CC(=O)NCc2ccco2)c2sc3c(c21)CCCC3,40µM*,5%,-23%,-11,40µM*,
CCC(=O)c1cc(F)c(N2CCN(CC)CC2)cc1C,-8%,5%,10%,50,20µM*,
O=C1NC(=O)[C@]2(Cc3ccccc3N3CCN(c4ccccc4)CC32)C(=O)N1c1ccccc1 (stereo partly specified),-9%,?,-17%,-22,25µM*,
CCOc1ccc(N2C(=O)NC(=O)/C(=C\c3cc(OC)c(OC)cc3[N+](=O)[O-])C2=O)cc1,28µM*,-6%,-15%,-3,11µM*,
CCC1=C(C[C@H]2NCCc3cc(OC)c(OC)cc32)C[C@H]2c3ccccc3CCN2C1,-1%,nt,11%[11.4 µM],nt,16%[13.5 µM],
CN[C@H](Cc1ccccc1)c1cccc(OC)c1O,-6%,nt,-3%[11.4 µM],nt,5%[13.5 µM],
Oc1ccc([C@H](O)C2CCCCN2)cc1O (stereo partly specified),1%,nt,nt,nt,5%[13.5 µM],
SMILES,HPGD block,LMNA splice mod,12-hLO inh,PNC assembly inh,ALDH1A1 inh-1,others
COc1cccc(N2CCN(Cc3ccc(Cl)cc3)CC2)c1,-14%,7%,0%,8,10µM*,
CCC(C)=O,-13%,nt,-1%,nt,?,
C=CC(=O)OCC(CC)CCCC (stereo unspecified),-5%,nt,2%,nt,-4%,
O=P(c1ccccc1)(c1ccccc1)N1CC2(CC2)CC(O)(c2ccccc2)C1 (stereo unspecified),-11%,nt,-3%,nt,-9%,
O.O.[NH-]C1(C(=O)O)CCCC1.[NH-]C1(C(=O)O)CCCC1.[Ni+2],-8%,nt,-1%[11.4 µM],nt,-6%[13.5 µM],
COc1ccc(CN2C(=O)NC(=O)/C(=C/c3ccc([N+](=O)[O-])s3)C2=O)cc1,nt,nt,nt,nt,4µM*,
O=c1c(O)c(-c2ccc(O)c(O)c2)oc2c(O)c(O)cc(O)c12,18µM*,nt,-5%,nt,35µM*,
C=CCN1C(=O)/C(=C/c2ccc(N3CCOCC3)o2)C(=O)NC1=S,28µM*,?,-9%,50,-6%,
COc1ccc2c(c1)CC[C@@H]1[C@@H]2CC[C@]2(C)[C@@H](NCCCCCCN3C(=O)C=CC3=O)CC[C@@H]12,nt,nt,nt,nt,8%,
CN1CCC(OC(=O)Cc2ccccc2)CC1,nt,12%[46 µM],nt,nt,9%,

# Source: PubChem (National Center for Advancing Translational Sciences (NCATS))
